Data taken from PubChem BioAssay (NCI).
The panel holds about 83,000 compounds, 20% with a hit somewhere; the sample as a whole holds those more often.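 Percent growth is the endpoint: 0 to 100 indicates growth inhibition (40 means 60% inhibition), 0 means no net growth, and negative values indicate cell death.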 Calls of active or inactive are those of the source. How the source made its calls: active means growth percent below 10; inactive means the rest.

Experiments:
Assay in all cases: NCI-60 one-dose screen, 48 h (100 = growth as untreated, 0 = no growth, -100 = all killed)
[1] = test system: RPMI-8226 leukemia; details: 10 µM unless noted
[2] = test system: OVCAR-8 ovarian; details: 10 µM unless noted
[3] = test system: OVCAR-5 ovarian; details: 10 µM unless noted
[4] = test system: OVCAR-4 ovarian; details: 10 µM unless noted
[5] = test system: SK-OV-3 ovarian; details: 10 µM unless noted
[6] = test system: IGROV1 ovarian; details: 10 µM unless noted
[7] = test system: OVCAR-3 ovarian; details: 10 µM unless noted
[8] = test system: HS 578T breast; details: 10 µM unless noted
[9] = test system: NCI/ADR-RES ovarian; details: 10 µM unless noted
[10] = test system: T-47D breast; details: 10 µM unless noted
[11] = test system: BT-549 breast; details: 10 µM unless noted
[12] = test system: MDA-MB-435 melanoma; details: 10 µM unless noted
[13] = test system: SW-620 colon; details: 10 µM unless noted
[14] = test system: MCF7 breast; details: 10 µM
[15] = test system: HCT-116 colon; details: 10 µM unless noted
[16] = test system: KM12 colon; details: 10 µM unless noted
[17] = test system: HCC-2998 colon; details: 10 µM unless noted

Measured: growth

CCN1CCN(C(=S)SCC(=O)Nc2nc3ccc(C)cc3s2)CC1
inactive: [1] 94.7% | [2] 91.9% | [3] 95.3% | [4] 86.2% | [5] 102% | [6] 72% | [7] 106% | [8] 112% | [9] 103% | [10] 87.8% | [11] 108% | [12] 116% | [13] 109% | [14] 105% | [15] 94.7% | [16] 108%

O=C(Nc1ccc(N2CCNCC2)cn1)c1[nH]ncc1Nc1ncnc2sc3c(c12)CCC3
inactive: [3] 20.7% | [5] 79.8% | [6] 77.6% | [8] 73% | [9] 42.6% | [10] 43.8% | [11] 85.4% | [17] 33.8% | [16] 53.4%
active: [1] -38.2% | [2] -38.9% | [4] -53.6% | [7] -39.3% | [12] -63.2% | [13] -76.1% | [14] -34% | [15] -75%

COc1ccc(Cn2c(Br)c3c(c2Br)-c2nc(NC(=O)c4ccc(OC)cc4)sc2CC3)cc1
inactive: [1] 71.8% | [2] 61.4% | [3] 79.4% | [4] 49.7% | [5] 72.9% | [6] 38.2% | [7] 88.6% | [8] 58.1% | [9] 74.7% | [10] 68.7% | [11] 84.2% | [12] 61.8% | [13] 84% | [14] 78.5% | [15] 75.9% | [17] 108% | [16] 79.9%

CN1CCN(Cc2ccc(NC(=O)c3[nH]ncc3Nc3cc(OC4CCCC4)ncn3)cc2)CC1
active: [5] 4.89%
inactive: [1] 16.9% | [2] 42.6% | [3] 50.5% | [4] 59.2% | [6] 35% | [7] 11.2% | [8] 32.8% | [9] 44% | [10] 64.1% | [11] 12.5% | [12] 41.5% | [13] 15.8% | [14] 10.7% | [17] 28.7% | [16] 21.9%

Cc1ccc2cc3c(N)c4c(C)ccc(C)c4nc3nc2c1
active: [10] 6.15% | [12] -70.3%
inactive: [1] 34.3% | [2] 34.2% | [3] 89.5% | [4] 72.9% | [5] 93.3% | [6] 75.8% | [7] 81.3% | [8] 70% | [9] 72.7% | [11] 53.9% | [13] 11.1% | [14] 37.9% | [15] 24.5% | [17] 62% | [16] 69.6%

COc1ccc(S(=O)(=O)N(Cc2ccc3c(n2)C=CC(C)(C)O3)C2CCC2)cc1OC
inactive: [3] 27.2% | [8] 12.8%
active: [1] -47.2% | [2] 2.69% | [4] -13.8% | [5] -3.43% | [6] -23.9% | [7] -26.6% | [9] 6.95% | [10] 0.329% | [11] -25.2% | [12] -34.7% | [13] 3.81% | [14] 2.14% | [17] -1.63% | [16] -1.42%

CCOC(=O)c1cc2c(n1Cc1cc(OC)cc(OC)c1)-c1oncc1CCC2
active: [5] -0.349% | [6] -38.4% | [7] -35.7% | [9] 6.97% | [12] -24.9%
inactive: [1] 20.2% | [2] 19.5% | [3] 58.9% | [4] 37.7% | [8] 21.5% | [10] 66.8% | [11] 25.2% | [13] 24.7% | [14] 12.5% | [15] 15.1% | [17] 19.3% | [16] 19.1%

CCC(C)(C)C(=O)O[C@H]1C[C@@H](C)C=C2C=C[C@H](C)[C@H](CC[C@@H]3CC=CC(=O)O3)[C@H]21
inactive: [2] 61.6% | [3] 142% | [4] 106% | [5] 115% | [6] 97.2% | [7] 51.2% | [8] 94.6% | [9] 90.6% | [10] 80.8% | [11] 95.9% | [12] 60.3% | [13] 17.7% | [17] 88.8% | [16] 87.5%
active: [1] -16.7% | [15] -5.88%

Cn1c(=O)n(C)c2cc(CNCCNc3ccnc4cc(Cl)ccc34)ccc21
inactive: [1] 34.1% | [2] 66.6% | [3] 76.7% | [4] 81.5% | [5] 86.2% | [6] 98.8% | [7] 89.3% | [8] 77.6% | [9] 80.3% | [10] 82.4% | [11] 90.8% | [12] 38.7% | [13] 23.1% | [14] 74.2% | [15] 28.1% | [17] 27.4% | [16] 54.5%

CC1(C)CC2(C)OC2C2(C1)N=NC(=Nc1ccccc1)O2 (stereo unspecified)
inactive: [2] 77.8% | [3] 94.3% | [4] 60.9% | [5] 117% | [6] 89.6% | [7] 10.3% | [8] 103% | [9] 92.7% | [10] 63.9% | [12] 59.5% | [13] 23% | [14] 23.9% | [17] 102% | [16] 87.7%
active: [1] 4.43% | [11] -19.1%

O=S1(=O)CCN(Cc2ccccc2)CC1
inactive: [1] 102% | [2] 111% | [3] 96.2% | [4] 107% | [5] 101% | [6] 119% | [7] 105% | [8] 109% | [9] 106% | [10] 93.3% | [11] 95.7% | [12] 97.6% | [13] 103% | [14] 104% | [15] 88.4% | [17] 101% | [16] 93.9%

CCOc1cccc(/C=N/NC(=O)C(=O)Nc2cccc(C(F)(F)F)c2)c1O
active: [9] 9.74% | [17] 5.43%
inactive: [1] 29% | [2] 25.6% | [3] 47.4% | [4] 31% | [5] 49.2% | [6] 25.3% | [7] 29.3% | [8] 69.3% | [10] 30.9% | [11] 45.4% | [12] 49.6% | [13] 32% | [14] 11.8% | [16] 27.8%

CCOc1cc2c(cc1OCC)C(c1cc(C)c(O)c(C)c1)NCC2 (stereo unspecified)
inactive: [1] 77.5% | [2] 92.2% | [3] 97.6% | [4] 95.9% | [5] 101% | [6] 101% | [7] 101% | [8] 107% | [9] 84.4% | [10] 91.6% | [11] 107% | [12] 97.5% | [13] 100% | [14] 89.1% | [15] 94.2% | [17] 103% | [16] 103%

CCN(CCO)CCNc1ccc(C)c2sc3cc(Cl)ccc3c(=O)c12
inactive: [1] 28.2% | [2] 38.6% | [3] 64.4% | [4] 70.8% | [5] 62.2% | [6] 56.6% | [7] 39.3% | [8] 41.9% | [9] 45.4% | [10] 53.9% | [11] 69.6%
active: [12] -68.6% | [13] -85% | [14] -83.1% | [15] -66.1% | [17] -96.8% | [16] 7.87%

COc1cc(/C=C/C(=O)N2c3ccccc3CC2C)c(OC)c2c1OCO2 (stereo unspecified)
inactive: [1] 88.6% | [2] 96.9% | [3] 87.1% | [4] 96.6% | [5] 122% | [6] 105% | [7] 103% | [8] 96.2% | [9] 81.5% | [10] 77.2% | [11] 97.7% | [12] 85.8% | [13] 93.8% | [14] 91.6% | [17] 100% | [16] 93.8%

COc1ccc(/C=C2\CCC/C(=C\c3ccc(OC)c(OC)c3)C2=O)cc1OC
active: [1] -4.53% | [2] 2.04% | [4] -0.91% | [6] 4.96% | [12] -8.1% | [13] -21.7% | [15] -68.3% | [17] -30.1% | [16] -75.2%
inactive: [3] 41% | [5] 29.7% | [7] 13.8% | [8] 41.2% | [9] 11% | [10] 19.3% | [11] 13%

CN1C(=O)N(C)C2Nn3c(s/c(=C4\C(=O)N(CCc5ccccc5)c5ccccc54)c3=O)=NC21 (stereo unspecified)
inactive: [1] 57.2% | [2] 80.9% | [3] 75.2% | [4] 79.3% | [5] 76.9% | [6] 83% | [7] 39.7% | [8] 70.5% | [9] 43.8% | [10] 67.6% | [11] 72.5% | [13] 51.9% | [15] 37.2% | [17] 85.9% | [16] 66.1%
active: [12] 5.64%

CCOc1cccc(/C=N\Nc2nc(=O)cc(C(=O)OC)s2)c1O
inactive: [1] 57.6% | [2] 66.9% | [3] 92.9% | [4] 49.3% | [5] 95.6% | [6] 61.8% | [7] 29.7% | [8] 90.4% | [9] 32.3% | [10] 37.8% | [11] 85.4% | [12] 91.6% | [13] 79.3% | [15] 22% | [17] 78% | [16] 75.3%
